# Measurements from PubChem BioAssay (NCATS).
# Results filed as inconclusive are left out. Entries that show only a call come without a potency. A number with no mark means an inactive call. Activity calls are given as the source filed them. The call rests on the fitted dose curve; in most records, active means well fitted curve in the direction sought with a large enough effect; inconclusive means small, poorly fitted or top-dose-only effect, or another doubt; inactive means no such curve, though single readings can be large; an effect the other way counts as inactive or inconclusive.
# Assay: Cytometric Cell-Based qHTS for Inhibitors of the mTORC1 Signaling Pathway in MEF (Tsc2-/-, p53-/-) Cells (AID 2660);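 further: Tsc2 and p53 null MEFs carrying empty vector with compound for 24 h; percent of cells above a phospho-rpS6 to PI ratio cutoff in each well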
# Conditions: mTORC1 pathway cytometry; series mostly up to 38.3 µM; activity change, negative = inhibition: at the top concentration
# Procedure, shortened: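 Cells are plated, treated with compound for 24 hrs at 37 degree Celsius, then fixed, blocked and immunostained for phospho-rpS6 Ser235/236. Propidium iodide counterstain follows. Per-well % positive cells is derived from the PI-normalized phospho-S6 signal.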
row,Compound,"activity change, negative = inhibition [%]"
1,CC(N=C(NC#N)Nc1ccncc1)C(C)(C)C (centres undefined),-5.95
2,NC(=O)c1cn(Cc2c(F)cccc2F)nn1,-1.12
3,COCCCC/C(=N\OCCN)c1ccc(C(F)(F)F)cc1,3.41
4,NC1=NCC2c3ccccc3Cc3ccccc3N12 (centres undefined),-2.88
5,Cc1cccc(C)c1NC(=O)C(C)N (centres undefined),8.23
6,COc1ccc([C@@H]2Sc3ccccc3N(CCN(C)C)C(=O)[C@@H]2OC(C)=O)cc1,1.16
7,Cc1scc2c1N(C(=O)CN1CCN(C)CC1)c1ccccc1NC2=O,-1.25
8,C[C@]12CCC(=O)C=C1CC[C@@H]1[C@@H]2CC[C@@]2(C)[C@H]1CC[C@]2(O)C(=O)CO,-1.83
9,CCn1cc(C(=O)O)c(=O)c2cc3c(cc21)OCO3,-0.707
10,CN1C(=O)CC[C@H]1c1cccnc1,1.01
11,CC(C)(Oc1ccc(CCNC(=O)c2ccc(Cl)cc2)cc1)C(=O)O,-4.6
12,NC(N)=N/N=C/c1c(Cl)cccc1Cl,-0.318
13,CC(=O)[C@@]1(O)CC[C@H]2[C@@H]3CCC4=CC(=O)CC[C@]4(C)[C@H]3CC[C@@]21C,-0.116
14,C[C@@H](O)[C@H]1C(=O)N2C(C(=O)O)=C(SCCN=CN)C[C@H]12,-17
15,CCn1nc(C(=O)O)c(=O)c2cc3c(cc21)OCO3,-4.95
16,Brc1c(NC2=NCCN2)ccc2nccnc12,-1.55
17,CCCCCCCC/C=C\CCCCCCCC(=O)NCc1ccc(O)c(OC)c1,4.78
18,C[N+](C)(C)CCCCCCCCCC[N+](C)(C)C,7.71
19,CCN(CC)CCCN(c1ccccc1)C1Cc2ccccc2C1,-11.2
20,CNCCCN1c2ccccc2CCc2ccccc21,8.05
21,CN1C[C@H](C(=O)N[C@]2(C)O[C@@]3(O)[C@@H]4CCCN4C(=O)[C@H](Cc4ccccc4)N3C2=O)C[C@@H]2c3cccc4[nH]cc(c34)C[C@H]21,-2.38
22,CSc1ccc(C(=O)c2[nH]c(=O)[nH]c2C)cc1,-4.38

# Assay: High Content Imaging Cell-Based qHTS for Inhibitors of the mTORC1 Signaling Pathway in MEF (Tsc2-/-, p53-/-) Cells (AID 2666);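 further: percent of cells scored positive for phospho-rpS6 Ser235/236 immunostaining by imaging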; further: potency means the concentration at half of the fitted maximal effect
# Conditions: series mostly up to 38.3 µM
# Procedure, shortened: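 MEF Tsc2-/- p53-/- (empty vector), DMEM/10% FBS; cpd 24 h 37 °C; PFA fix, Alexa-488 p-rpS6 S235/236 Ab, Hoechst; imaged; rapamycin-defined inhibition; % positive cells/well.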
Compound,outcome,Potency
CC(N=C(NC#N)Nc1ccncc1)C(C)(C)C (centres undefined),inactive,–
Cc1ccc(/C(=C\CN2CCCC2)c2ccccn2)cc1,inactive,–
NC(=O)c1cn(Cc2c(F)cccc2F)nn1,inactive,–
CCN(CC)CCOCCOC(=O)C1(c2ccccc2)CCCC1,inactive,–
COCCCC/C(=N\OCCN)c1ccc(C(F)(F)F)cc1,inactive,–
Cc1nc2ccccn2c(=O)c1CCN1CCC(C(=O)c2ccc(F)cc2)CC1,inactive,–
NC1=NCC2c3ccccc3Cc3ccccc3N12 (centres undefined),inactive,–
CCCN1C[C@H](CSC)C[C@@H]2c3cccc4[nH]cc(c34)C[C@H]21,inactive,–
COc1ccc([C@@H]2Sc3ccccc3N(CCN(C)C)C(=O)[C@@H]2OC(C)=O)cc1,inactive,–
C[C@]12CCC(=O)C=C1CC[C@@H]1[C@@H]2CC[C@@]2(C)[C@H]1CC[C@]2(O)C(=O)CO,inactive,–
CCn1cc(C(=O)O)c(=O)c2cc3c(cc21)OCO3,inactive,–
CC(C)(C)c1ccc(C(=O)CCCN2CCC(OC(c3ccccc3)c3ccccc3)CC2)cc1,–,20.7 µM (active)
CN1C(=O)CC[C@H]1c1cccnc1,inactive,–
CC(C)(Oc1ccc(CCNC(=O)c2ccc(Cl)cc2)cc1)C(=O)O,inactive,–
NC(N)=N/N=C/c1c(Cl)cccc1Cl,inactive,–
CC(=O)[C@@]1(O)CC[C@H]2[C@@H]3CCC4=CC(=O)CC[C@]4(C)[C@H]3CC[C@@]21C,inactive,–
C[C@@H](O)[C@H]1C(=O)N2C(C(=O)O)=C(SCCN=CN)C[C@H]12,inactive,–
COc1ccc2c(c1OC)C(=O)O[C@@H]2[C@H]1c2c(cc3c(c2OC)OCO3)CCN1C,inactive,–
CCn1nc(C(=O)O)c(=O)c2cc3c(cc21)OCO3,inactive,–
Brc1c(NC2=NCCN2)ccc2nccnc12,inactive,–
CN(C)[C@@H]1C(=O)C(C(N)=O)=C(O)[C@@]2(O)C(=O)C3=C(O)c4c(O)ccc(Cl)c4[C@@H](O)[C@H]3C[C@@H]12,inactive,–
CCCCCCCC/C=C\CCCCCCCC(=O)NCc1ccc(O)c(OC)c1,inactive,–
COC(=O)C1=C(C)NC(C)=C(C(=O)OC(C)(C)CN(C)CCC(c2ccccc2)c2ccccc2)C1c1cccc([N+](=O)[O-])c1 (centres undefined),inactive,–
C[N+](C)(C)CCCCCCCCCC[N+](C)(C)C,inactive,–
CCOC(=O)c1cnc2c(cnn2CC)c1NN=C(C)C,inactive,–
CN1C[C@H](C(=O)N[C@]2(C)O[C@@]3(O)[C@@H]4CCCN4C(=O)[C@H](Cc4ccccc4)N3C2=O)C[C@@H]2c3cccc4[nH]cc(c34)C[C@H]21,inactive,–
CSc1ccc(C(=O)c2[nH]c(=O)[nH]c2C)cc1,inactive,–
